Compound activity from PubChem BioAssay.
GLP1R inv ag – inverse agonists of human GLP-1 receptor; hit rate 1.6% among 410,000; P43220; Potency, µM (top dose mostly 38.3 µM), usual class: inhibitors; AID 624417; HEK293 GLP-1R CRE-luciferase, luminescence, 24 h; GLP-1R form is constitutively active; further: nearly all actives have a fitted effect of over 55% in size
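Stable HEK293 clone (constitutively active GLP-1R + cAMP-response luciferase); 200 cells/uL plated, 12 h pre-culture, compound 24 hr, 37 deg C/5% CO2; detection reagent 12 min RT; luminescence.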
GLP1R ag – GLP-1 receptor (human) agonism; hit rate 0.007% among 380,000; P43220; Potency, µM (series often up to 45.6 µM), hits mostly activators; HEK293 GLP-1R CRE-luciferase, luminescence, 4-6 h; cells express a hypersensitive GLP-1R form; AID 624172
GRP78 ERSR act – inducers of ER stress response in human glioma cells | U87-MG GRP78 promoter luciferase reporter, 16 h | Potency, µM, most hits filed as activators | hit rate 0.02% among 420,000 | AID 602332; further: series mostly up to about 76 µM; nearly all actives have a fitted effect of over 35% in size
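Stably transfected U87-MG human glioma cells carrying a GRP78-based luminescent sensor were seeded at 1000 cells/well, pin-dosed with compounds and incubated 16 h. Luciferase reagent was then added, and end-point luminescence was read after 10 min at room temperature.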
ALOX12 inh – blocks human arachidonate 12S-lipoxygenase; P18054; purified 12hLO, xylenol orange hydroperoxide absorbance; Potency, µM (series often up to 108 µM), usual class: inhibitors; hit rate 1.1% among 580,000
Target sequence (P18054 whole entry, looked up): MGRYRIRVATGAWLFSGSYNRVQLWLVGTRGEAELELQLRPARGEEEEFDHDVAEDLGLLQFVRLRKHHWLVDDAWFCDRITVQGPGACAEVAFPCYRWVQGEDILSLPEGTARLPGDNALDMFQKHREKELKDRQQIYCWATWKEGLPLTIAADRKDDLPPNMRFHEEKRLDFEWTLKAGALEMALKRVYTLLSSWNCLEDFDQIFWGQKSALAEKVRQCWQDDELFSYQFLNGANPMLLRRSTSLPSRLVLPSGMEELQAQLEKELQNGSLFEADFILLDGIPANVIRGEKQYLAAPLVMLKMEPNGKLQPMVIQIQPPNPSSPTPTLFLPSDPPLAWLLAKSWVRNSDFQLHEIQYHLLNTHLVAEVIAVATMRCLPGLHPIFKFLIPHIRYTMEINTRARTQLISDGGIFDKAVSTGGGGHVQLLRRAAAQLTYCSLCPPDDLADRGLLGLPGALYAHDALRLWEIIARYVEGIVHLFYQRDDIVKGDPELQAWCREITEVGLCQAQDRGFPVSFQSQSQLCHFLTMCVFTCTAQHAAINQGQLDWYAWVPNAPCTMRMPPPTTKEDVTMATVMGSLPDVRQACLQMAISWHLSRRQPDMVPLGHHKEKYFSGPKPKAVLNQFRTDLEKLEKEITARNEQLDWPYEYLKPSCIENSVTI
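Hydroperoxide product was detected by ferrous iron/xylenol orange as the 573 to 405 nm absorbance ratio. Arachidonic acid at 40 uM (final) was turned over for 30 min at room temperature by 150 nM human 12hLO, pH 7.0 Hepes buffer, after 15 min compound preincubation.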
GLS inh – inhibitors of human glutaminase (GLS) | Potency, µM (titrated, usually from 45.5 µM), actives largely listed as inhibitors | hit rate 0.21% among 410,000 | GLS enzymatic activity, qHTS titration | O94925
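Glutamate formation by hKGA was monitored fluorometrically using coupled glutamate oxidase, HRP and Amplex Red. Substrate was added as 1 mM L-glutamine solution; incubation was 30 min at RT after an initial read.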
PTHR1 agonist – agonists of human PTHR1 parathyroid hormone receptor; Q03431; HEK293 GP2 PTHR1 cells, GloSensor cAMP luminescence, 1 h; Potency, µM (series often up to 115 µM), most hits filed as activators; hit rate 0.075% among 410,000; further: nearly all actives have a fitted effect of over 55% in size
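HEK-293-derived GP2 cells expressing PTHR1 and a GloSensor cAMP reporter, 3,000/well, plated overnight, given luciferin plus IBMX (each 0.5 mM as added) for 1 h at 37 °C, then compound for 1 h at 37 °C. Luminescence was read after 15 min at room temperature.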
Hits are given with their value; i = inactive; ? = inconclusive; nt = no result shown; ! = not active in a repeat; [ ] = remark or other dose. The list is not random: actives were taken first. Their share in the collection is about 2.3%. The call rests on the fitted dose curve; in most records, active means well fitted curve in the direction sought with a large enough effect; inconclusive means small, poorly fitted or top-dose-only effect, or another doubt; inactive means no such curve, though single readings can be large; an effect the other way counts as inactive or inconclusive.

SMILES | GLP1R inv ag | GLP1R ag | GRP78 ERSR act | ALOX12 inh | GLS inh | PTHR1 agonist
N#CC1=C(N)NC(=S)C(C(N)=O)C1c1ccc([N+](=O)[O-])cc1 (stereo unspecified) | i | i | i | 45µM | ? | i
C=C1C(=O)[C@]23C[C@H]1CCC2[C@]1(C)CCC[C@@](C)(C(=O)O)C1C[C@@H]3O (stereo partly specified) | 1.8µM | i | i | i | i | i
Cc1ccc(C(=O)/C=C/c2cccc3ccccc23)o1 | nt | nt | nt | 15.8µM | nt | nt
Cc1[nH]n(C(N)=S)c(=O)c1N=Nc1ccc2ccccc2c1 | ? | i | i | ? | i | i
Cn1nc(C(F)(F)F)c(C(=O)Nc2ccc(F)cc2F)c1Sc1cccc(C(F)(F)F)c1 | i | i | i | i | i | i
Cc1ccc(Nc2nc(-c3cccs3)cs2)nc1 | 3.55µM | i | i | i | i | i
N#Cc1nc(COc2ccccc2)oc1NCc1ccccc1Cl | nt | nt | nt | i | nt | nt
O=C(N1CCN(Cc2ccccc2)CC1)C(F)(F)C(F)(F)C(F)(F)C(F)(F)F | nt | nt | nt | 28µM | nt | nt
Cn1c2c(c(=O)[nH]c1=O)C(c1ccc(C(=O)O)cc1)C1=C(N2)c2ccccc2C1=O (stereo unspecified) | nt | nt | nt | 45µM | nt | nt
CCn1ncc(Br)c1C(=O)Nc1ccn(C23CC4CC(CC(C4)C2)C3)n1 | 7.9µM | i | i | i | i | i
CCOC(=O)c1ccc(Nc2nc(N)c(C(=O)c3ccc(C)cc3C)s2)cc1 | nt | nt | nt | i | nt | nt
CCOC(=O)N1CCN(C(=O)c2ccccc2CCc2ccccc2)CC1 | 8.9µM | i | i | i | i | i
CCOC(=O)/C(=C/c1c2ccccc2cc2ccccc12)NC(=O)c1ccccc1 | 4.5µM | i | i | ? | i | i
N=c1c2c(-c3ccccc3)c(-c3ccccc3)n(Cc3ccco3)c2ncn1Cc1ccco1 | 8.9µM | i | i | ? | i | i
COCCN(Cc1ccccc1)C(=O)c1cccc(S(=O)(=O)N2CCN(c3ccccc3)CC2)c1 | 10µM | i | i | i | i | i
CCN1C(=O)[C@@H]2Cc3c([nH]c4ccccc34)C(c3cc(OC)c(OC)c(OC)c3)N2C1=S (stereo partly specified) | ? | i | i | i | i | i
CCCCNc1nc(-c2ccc3c(c2)CC(=O)N3)cs1 | nt | nt | nt | 31.6µM | nt | nt
O=C(c1cccs1)N1CCN(C(=O)c2cn(-c3ccccc3)nc2-c2ccccc2)CC1 | 10µM | i | i | i | i | i
Cc1ccc(N(Cc2ccco2)C(=O)CCc2ncc(-c3ccc(F)cc3F)o2)cc1 | nt | nt | nt | i | nt | nt
COc1ccc(N2CCN(c3oc(COc4ccccc4)nc3C#N)CC2)cc1 | 2.82µM | i | i | i | i | i
Cc1cc(C(=O)COC(=O)c2ccc[nH]c2=O)c(C)n1-c1ccccc1F | i | i | i | i | i | i
O=C(C1CC12CCCC2)N1CCC(CO)(Cc2ccccc2Cl)CC1 (stereo unspecified) | 10µM | i | i | i | i | i
C=CCN(c1ccccc1OC)S(=O)(=O)c1cccc(C(=O)OCC(=O)c2c[nH]c3ccccc23)c1 | 5.01µM | i | i | i | i | i
Clc1ccccc1-c1nnc(SCc2nc(-c3ccccc3)no2)n1-c1ccccc1 | 10µM | nt | nt | ? | i | i
COc1cccc(-c2cc(C3CCN(C(=O)Nc4ccc5c(c4)OCCO5)CC3)[nH]n2)c1 | nt | nt | nt | i | nt | nt
SMILES | GLP1R inv ag | GLP1R ag | GRP78 ERSR act | ALOX12 inh | GLS inh | PTHR1 agonist
CC(C)CCNC(=O)c1cnc2n1CCN(Cc1ccc3c(c1)CCO3)CC2 | nt | nt | nt | i | nt | nt
Cc1ccc(NS(=O)(=O)c2ccc(C(=O)N3CC(C)CC(C)C3)cc2)cc1 (stereo unspecified) | ? | i | 40µM | i | i | i
COc1ccc(N2CCN(C(=O)Nc3cccc(C(F)(F)F)c3)CC2)cc1 | 10µM | i | i | ? | i | i
CCOC(=O)c1c(Nc2ccc(OC)cc2)n[nH]c1C | nt | nt | nt | i | nt | nt
COc1ccc(CNc2nc(NCc3ccc(OC)cc3)n(S(=O)(=O)c3ccc(C)cc3)n2)cc1 | nt | nt | nt | i | nt | nt
CC1CCC(NC(=O)CCc2cn(Cc3ccccc3Cl)c3ccccc23)CC1 (stereo unspecified) | i | nt | i | i | i | i
COc1ccc(-n2nnc(C(=O)OCc3cc(C)ccc3C)c2C)cc1 | nt | nt | nt | i | nt | nt
CCOC(=O)c1c(CSc2ccc(CC)cc2)oc2ccc(O)c(CN(C)C)c12 | 2.5µM | i | i | ? | i | i
O=C(COC(=O)CCc1nc2ccccc2s1)Nc1ccc([N+](=O)[O-])cc1C(F)(F)F | nt | nt | nt | i | nt | nt
COc1cccc(NC(=S)N/N=C2\CC3CCC2(C)C3(C)C)c1 (stereo unspecified) | ? | i | i | 35.5µM | i | i
Nc1nc2c(s1)C(c1cccc(F)c1F)CC(=O)N2 (stereo unspecified) | nt | nt | nt | 15.8µM | nt | nt
Nc1nonc1-c1nc2ccccc2n1CC(=O)N/N=C\c1ccc(-c2ccc(Cl)cc2)o1 | 10µM | i | ? | i | i | i
COc1ccc(C=NNC(=S)NN=Cc2ccc(OC)c(OC)c2)cc1OC | i | ? | i | ? | i | i
CCCc1ccc(OCCN)cc1 | nt | nt | nt | i | nt | nt
Cc1ccc(C(=O)NNc2ncnc3c2cnn3C)cc1 | i | i | i | i | 5.01µM | i
Cc1cccc(N2CC(C(=O)Nc3nnc(SCCC4OCCO4)s3)CC2=O)c1 (stereo unspecified) | i | i | i | 8.9µM | i | i
Cc1cccc(C)c1NC(=O)CN | i | i | i | i | ? | i
CC[N+](CC)(CC)CCOc1ccc(/C=C/c2ccccc2)cc1 | ? | i | i | 50µM! | i | i
CCCc1ccc(C(=O)NNC(=O)c2ccc(Br)cc2)cc1 | i | i | i | i | i | i
CCOC(=O)c1ccc(NC(=O)c2c(NCc3cccs3)sc3c2CCCCC3)cc1 | i | nt | ? | ? | i | i
O=C(COc1ccc(F)cc1)N1CCC2(CC1)NC(=O)N(c1ccc(F)cc1)N2 | nt | nt | nt | 2.51µM | nt | nt
CCCOc1ccc(N2C(=O)CC(N(Cc3ccc(OC)cc3)C(=S)Nc3ccccc3)C2=O)cc1 (stereo unspecified) | ? | i | i | i | i | i
COc1ccccc1N1CCN(S(=O)(=O)c2ccc3c(c2)NC(=O)C(C)S3)CC1 (stereo unspecified) | 10µM | i | i | i | i | i
COc1ccc(-c2csc(NC(=O)c3ccccc3NS(=O)(=O)c3ccc(F)c(F)c3)n2)cc1 | ? | i | i | ? | i | i
O=C(CSc1nnc(-c2cccnc2)o1)c1cc2ccccc2oc1=O | i | i | i | i | i | i
O=C(Nc1cc(=O)[nH]c2nc(C(F)(F)F)nn12)c1ccc(Cl)cc1Cl | nt | nt | nt | 25.1µM | nt | nt
Cc1ccc2c(c1)nnn2C1CCN(S(=O)(=O)c2ccc(C(=O)N3C(C)CCCC3C)cc2)CC1 (stereo unspecified) | 3.98µM | i | i | ? | i | i
COc1ccc(NC(=O)CSc2nnc3ccccn23)cc1S(=O)(=O)N1CCCCC1 | nt | nt | nt | i | nt | nt
